Source: PubChem BioAssay
A selection: hits, their analogues and other compounds. The true share with any hit is near 4%.
Wnt bcat act: activators of Wnt/beta-catenin signaling. Wnt/beta-catenin reporter cell assay, activator, plate reader. AID 743398. 300,000 tested, 1.2% active. activation, % at 9.35 µM; in the data active means activation above about 30%, passing the limit was not always enough; inconclusive means no clear call, values can overlap the other calls;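 further: 0% = neutral control wells and 100% = positive control wells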
esBAF inh: SWI/SNF esBAF complex inhibition; mouse ES cells, Bmi1-luciferase knock-in reporter, 24 h; 100% = twice the neutral-well signal; reporter increase, % at 12.5 µM; 350,000 tested, 2% active; in the data active means activation above about 40%; inconclusive means no clear call, values can overlap the other calls;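 further: 0% = median of the plate's neutral control wells and 100% = double that signal; a rise in the Bmi1 reporter signal indicates esBAF inhibition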
PAX8 inh HTS: lowers PAX8-driven luciferase in RMG-I cells; RMG-I TPO-luciferase reporter, SteadyGlo, 24 h; inhibition, % at 12.6 µM; 360,000 tested, 1.2% active;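 active means mean replicate inhibition at least 60% with every replicate also reaching 60%; inconclusive means only one of the two criteria is met; inactive means mean below 60% and not all replicates reaching 60%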;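 further: luciferase light reporting Pax8 driven TPO promoter activity; plate controls were median of neutral control wells for no effect and mitoxantrone controls for full effect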
EWS-Fli block: EWS/Fli transcriptional activity inhibition | A673 NR0B1-luciferase reporter, viability-normalised | inhibition, % at 12.6 µM | 350,000 tested, 0.67% active;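 active means mean inhibition of at least 50% after viability correction, with every replicate also passing that limit; inconclusive means mean reaches 50% but only one of two replicates passes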;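 further: firefly luciferase signal divided by Alamar Blue viability fluorescence both relative to DMSO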
TRPM1 prom inh: MITF TRPM1 promoter inhibition in SK-MEL-5 cells; 330,000 tested, 0.83% active; inhibition, % at 12.5 µM; SK-MEL-5 TRPM1 promoter luciferase, 24 h;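 active means mean inhibition across replicates of 60% or more, whatever share of single replicates reaches that level; inconclusive means some that reach 60%, reason not given; inactive means mean inhibition across replicates below 60%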
MITF TRPM1 HTS: MITF TRPM1 promoter activation in melanoma cells; SK-MEL-5 TRPM1-promoter luciferase, 24 h; % of positive control, neutral wells = 0; 300,000 tested, 0.75% active; activation, % at 12.5 µM;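 active means mean activation of at least 80% with every replicate also reaching 80%; inconclusive means mean reaches 80% but some replicate falls short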;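 further: 0% = neutral control wells and 100% = parthenolide positive control wells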
Active calls of the source: *; u = inconclusive; x = no result given.

SMILES	Wnt bcat act	esBAF inh	PAX8 inh HTS	EWS-Fli block	TRPM1 prom inh	MITF TRPM1 HTS
COc1ccc(N2CCN(C(=O)CCS(=O)(=O)c3ccc4c(c3)NC(=O)C(C)S4)CC2)cc1 (stereo unspecified)	-3	-4	29	-3	22	-20
O=C(Cc1ccccn1)NCC[C@H]1CC[C@H](NC(=O)Nc2ccc(C(F)(F)F)cc2)[C@H](CO)O1	x	6	69*	-9	x	x
COc1ccccc1-c1cc(C(F)(F)F)nc(N2CCCC2)n1	-2	-6	2	x	0	-2
C/C(=N/O)c1cccc(N2Cc3ccccc3C2)c1	9	63*	-19	-35	-8	9
CCCn1cnc2c(SCc3ccccn3)nc(N)nc21	3	13	-5	-11	-4	6
COC(=O)c1cccc(NC(=O)/C=C/c2ccc([N+](=O)[O-])cc2)c1	2	x	-44	70*	18	-15
CN(C)C(=O)C[C@@H]1CC[C@H](NC(=O)C2CC2)[C@H](CO)O1	x	-1	x	1	x	x
Cc1cc(C)cc(OCCn2nnc3ccccc32)c1	4	26	-51	-74	-95	88*
Cc1noc(C)c1S(=O)(=O)N(C)C[C@H]1OCCCC[C@H](C)Oc2ccc(NC(=O)Nc3ccccc3)cc2C(=O)N([C@H](C)CO)C[C@H]1C	x	-2	-19	-3	x	x
C[C@@H]1CN([C@@H](C)CO)S(=O)(=O)c2ccc(-c3ccccc3)cc2O[C@H]1CN(C)Cc1cccnc1	x	-2	u	67*	x	x
COc1cccc(C(=O)NC2=NCCS2)c1	44*	-31	-48	x	-21	x
O=C(NC1CC1)c1sc2ccccc2c1Cl	8	47*	-121	-60	-46	45
CCNC(=O)[C@H]1[C@H](CO)[C@H]2Cn3c(ccc(-c4ccccc4F)c3=O)[C@@H]1N2S(C)(=O)=O	x	x	x	16	x	x
C[C@@H]1CN([C@@H](C)CO)C(=O)c2cc(N(C)C)ccc2O[C@H]1CN(C)S(=O)(=O)c1cn(C)cn1	x	-10	14	11	x	x
C[n+]1c(-c2ccccc2)cc2c(=Cc3ccc([N+](=O)[O-])cc3)c3ccccc3n21	-4	x	74*	5	49	-46
CCNC(=O)C[C@H]1CC[C@@H]2[C@H](COC[C@H](O)CN2C(=O)Nc2ccc3c(c2)OCO3)O1	x	45*	-60	-88	x	x
c1ccc2nc3c(nc2c1)OCC1CCCCN31 (stereo unspecified)	22	48*	-71	-118	-51	55
O=C(CCCCC(=O)Nc1ccc(F)cc1F)Nc1ccc(F)cc1F	33*	x	3	-8	-5	x
COCC(=O)N(C)C[C@@H]1Oc2ncc(C#CCC3CCCC3)cc2C(=O)N([C@H](C)CO)C[C@H]1C	x	-24	x	-1	x	x
CSCCC(NS(=O)(=O)c1ccc2c(c1)OCCO2)C(=O)N(C)Cc1ccc(C)cc1 (stereo unspecified)	8	-1	16	-8	9	-5
O=C(C[C@@H]1C[C@H]2c3cc(NC(=O)Nc4ccc(C(F)(F)F)cc4)ccc3O[C@H]2[C@@H](CO)O1)NCc1cccnc1	x	-2	-3	0	x	x
C[C@@H]1CN([C@H](C)CO)C(=O)c2cc(-c3ccc(C(=O)N(C)C)cc3)cnc2O[C@@H]1CN(C)C(=O)c1ccncc1	x	-3	-19	-5	x	x
Cc1ccc(-n2nnc(-c3cc4ccccc4n3C)n2)cc1	11	58*	-65	-59	-72	75
O=C(C[C@H]1C[C@H]2c3cc(NC(=O)C4CCOCC4)ccc3O[C@H]2[C@H](CO)O1)NCc1ccccc1	x	0	-8	6	x	x
CCNC(=S)NNC(=O)c1cc(-c2cccc(OC)c2)nc2ccccc12	x	x	-12	x	1	5
SMILES	Wnt bcat act	esBAF inh	PAX8 inh HTS	EWS-Fli block	TRPM1 prom inh	MITF TRPM1 HTS
COc1ccc(C2=Nc3ccccc3N(C(=O)c3ccc4ncccc4c3)C2C(=O)NC(C)(C)C)cc1 (stereo unspecified)	34*	x	-105	-55	x	x
O=C(COc1ncnc2cc(Cl)ccc12)c1ccc2c(c1)OCCO2	55*	59*	-113	-94	-81	80
COC(=O)c1sccc1NC(=O)Nc1ccc(F)cc1	-3	x	x	-5	-11	5
C[C@@H]1CN([C@H](C)CO)C(=O)c2cc(NS(=O)(=O)c3ccc(Cl)cc3)ccc2O[C@@H](C)CCCCO[C@@H]1CN(C)S(=O)(=O)c1ccc(F)cc1	x	4	23	-1	x	x
CN1[C@@H]2Cn3c(ccc(C4=CCCCC4)c3=O)[C@H]1[C@@H](C(=O)NCc1cc(F)cc(F)c1)[C@@H]2CO	x	1	6	2	x	x
CCc1ccc(NC(=O)c2noc3c2CCC3)cc1	3	73*	-11	x	13	x
CCN(CC)CCNC(=O)c1ccc(NC(=O)c2cn(-c3ccc(F)cc3)nc2-c2cccc(OC)c2)cc1	-5	0	53	59*	98*	-96
Cc1ccc(C(=O)Nc2ncc(C)s2)o1	x	x	x	x	-14	15
O=C(Nc1ccc(F)cc1)c1ccc2snnc2c1	6	45*	-2	-50	-15	16
CN(Cc1ccco1)Cc1ccc(O)c2ncccc12	x	-1	x	x	4	2
CC(Oc1cccc(Cl)c1)C(=O)Nc1nc(-c2ccccn2)cs1 (stereo unspecified)	-6	-4	71*	35	64*	-62
O=C(NCc1ccccn1)C(=O)Nc1ccccc1	-4	x	-70	-59	-47	49
O=C(CN1CCOCC1)Nc1ccc(C2CCCCC2)cc1	31*	34	x	x	-41	42
Cc1ccc(S(=O)(=O)Nc2ccc3c(c2)C(=O)N([C@@H](C)CO)C[C@@H](C)[C@@H](CN(C)S(=O)(=O)c2ccc(Cl)cc2)OCCCC[C@@H](C)O3)cc1	x	5	83*	10	x	x
N#CC1c2ccccc2C=CN1C(=O)N(c1ccccc1)c1ccccc1 (stereo unspecified)	-2	2	78*	13	24	-22
COc1ccc(NC(=O)c2cc(C)n(Cc3cccs3)c2C)cc1	68*	x	-118	-41	-90	x
COc1ccc2c(c1)CC/C(=C\C=C\c1ccccc1)C2=O	31*	u	-65	x	-22	x
CO[C@H]1CN(C)C(=O)c2ccc(NC(=O)Nc3ccccc3Cl)cc2OC[C@@H](C)NC[C@@H]1C	x	6	x	-6	x	x
COc1ccc2c(C)c(Cl)c(=O)oc2c1	x	-5	x	x	-3	2
O=C1CC(NS(=O)(=O)c2cccs2)CN1c1ccc(F)cc1 (stereo unspecified)	-3	47*	3	-6	-2	6
CO[C@H]1CN(C)C(=O)c2ccc(NC(=O)Nc3ccc(Cl)cc3)cc2OC[C@H](C)NC[C@H]1C	x	5	x	14	x	x
O=C(c1ccccc1F)N1CC[C@H]2[C@H](CO)Nc3ccc(Br)cc3[C@H]21	x	-1	4	-16	x	x
C[C@@H]1CN([C@H](C)CO)C(=O)Cc2cc(NC(=O)CCN3CCOCC3)ccc2O[C@H]1CN(C)C(=O)Nc1ccc(F)cc1	x	9	-4	7	x	x
CC(C)CC#Cc1ccc([C@H]2[C@@H](CO)N3C(=O)CN(C(=O)NC4CCCC4)C[C@@H]23)cc1	x	x	x	-2	x	x
